The values below come from PubChem BioAssay AID1578 (Sanford-Burnham Center for Chemical Genomics, 2009).

Each structure is given as a SMILES string. In all, about 290,000 compounds went through this assay and about 3,000 (1%) were called active. For the sample, actives were picked, then their nearest neighbours and some compounds at random. Values without a mark were called inactive. Rule as the data show it: active = inhibition mostly above about 36% (no sharp cut-off); inactive = mostly below about 34%.

By inhibition is commonly meant the drop in the measured response relative to a control, in per cent.

The nature of this test: NOD1 signaling inhibitors, primary screen, cell-based, luminescence, uHTS (AID 1578).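 Also: HEK-293T reporter cells stimulated with the NOD1 agonist gamma-tri-DAP.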 Particulars: NOD1-driven NF-kB luciferase reporter cells, at 4 µM, hits give high values.
As for `Cn1c(CCN2CCN(c3ccccn3)CC2)nc2cc(NC(=O)COc3ccc(Cl)cc3)ccc21`, the inhibition was 21%.

Turning to `Cn1ncc(N=Cc2ccccc2)c1C(N)=O`, the inhibition was -13.3%.

As for `O=C(NNC1=NCCC1)c1ccc(Br)cc1`, the inhibition was 6.7%.

On to `Cc1ncoc1C(=O)N1CCCC(CCC(=O)NCc2ccc(F)c(F)c2)C1` (stereo unspecified), for which the inhibition is -31.1%.

On to `CCOP(=O)(OCC)C(NC(=O)Nc1ccccc1)c1ccccc1` (stereo unspecified), for which the inhibition is -11.6%.

Turning to `Cc1nc2ccccn2c1C(=O)N=Nc1c(O)[nH]c2ccccc12`, the inhibition is 11.6%.

For the compound `COc1ccc(Sc2ccc(/C=C3\C(=O)NN(c4ccccc4)C3=O)o2)cc1`, the inhibition is -2.5%.

Regarding `NC(=O)c1ccc(C(=O)N/N=C/c2cccc(Oc3ccccc3)c2)cc1`, the inhibition is -28.7%.

Consider `COc1ccc(CCNc2oc(Cc3ccccc3)nc2C#N)cc1OC`, for which the inhibition is 25.6%.

For the compound `COc1ccc(S(=O)(=O)NCc2ccccc2)cc1`, the inhibition was 9.2%.

Regarding `O=C(CNc1ccccc1)N/N=C/c1c(O)ccc2ccccc12`, the inhibition was -10.9%.

Consider `O=C(O)c1ccc(COc2ccc(CO)cc2Cl)cc1`, for which the inhibition is -26.3%.

Consider `CCOc1ccc(C(=O)NCc2ccncc2)cc1`, for which the inhibition was -14.8%.

`CC(=O)Nc1cccc(C(=O)/C=C/c2ccc(C)cc2)c1`: the inhibition was 34.7%.

With `CCOC(=O)NC(=O)/C(N=Nc1cc(C)cc(C)c1)=C(\C)O`, the inhibition is -20.5%.

`O=C1c2ccccc2C(=O)C2OC12` (stereo unspecified): the inhibition was 70.9% (active).

For `CCn1c2ccccc2c2cc(/C=N/NC(=O)c3cc(O)cc(O)c3)ccc21`, the inhibition was 58.8% (active).

In the case of `CC/C(=N\NC(=S)Nc1cccc(C)c1)c1ccccc1`, the inhibition was 48.5% (active).

Take `COc1cccc(/C=C/C(=O)c2ccc(NC3=NCCCS3)cc2)c1`: the inhibition is -44.4%.

On to `Fc1c(F)c(F)c(N/N=C/c2c[nH]c3ccccc23)c(F)c1F`, for which the inhibition was 87.4% (active).

In the case of `Cc1cccc(CCNC(=O)CNS(=O)(=O)c2ccc3nc(C)sc3c2)c1`, the inhibition is 12.4%.

For the compound `O=C(Nc1ccccc1)c1ccc(Nc2c([N+](=O)[O-])cc([N+](=O)[O-])c3ccccc23)cc1`, the inhibition is -8.1%.

With `Oc1ccc(Nc2ccnc3cc(Cl)ccc23)cc1`, the inhibition is 53.4% (active).

Turning to `N#CC(c1nc2ccccc2nc1N1CCCC1)S(=O)(=O)c1ccccc1` (stereo unspecified), the inhibition is 10.2%.

As to `COc1ccc(OCC(=O)N2CCc3ccccc3C2)cc1`, the inhibition is -21.2%.

Consider `O=C(/C(=N\Nc1ccc(Br)cc1)Sc1nnnn1-c1ccccc1)c1ccccc1`, for which the inhibition was -15%.

`COCCNC(=O)COc1ccc(Oc2ccccc2)cc1`: the inhibition is -26.6%.

As to `Cc1ccc(-c2nc(NCC3CCCO3)sc2C)cc1` (stereo unspecified), the inhibition was -53.2%.

Turning to `O=C(O)c1ccccc1C(=O)Nc1cccc([N+](=O)[O-])c1`, the inhibition was -0.9%.

Consider `Cc1ccccc1OCCCC(=O)Nc1nncs1`, for which the inhibition is 51.4% (active).

For the compound `O=C(N/N=C/c1ccc(-c2ccccc2)o1)c1ccccc1O`, the inhibition was -1.6%.
